# CYP2C9 act: CYP2C9 (human) activation | P11712 | recombinant CYP2C9, luciferin-H conversion, luminescence; active compounds read high; factor 1 = untreated enzyme, 0 = blocked | activation factor at 5 µM | hit rate 1.4% among 96,000 | AID 1024;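 active means activation factor of 2 or more for CYP2C9 at a 5 µM dose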;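 further: 0 = sulfaphenazole-blocked wells and 1 = vehicle-only wells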
# PostGolgi ctrl: growth of the yeast control strain, post-Golgi counter-screen. hit rate 5% among 98,000. efflux-deficient yeast background strain, growth absorbance A615, 16 h. AID 738. inhibition, % at 10 µM
# CYP2C19 inhib: inhibitors of human CYP2C19; hit rate 21% among 96,000; CYP2C19 Supersomes, luciferin-H EGE luminescence, 30 min; AID 778; inhibition, % at 5 µM; P33261;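 active means CYP2C19 inhibition above a set limit at 5 µM in the primary screen, cut at about 50% in these data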;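 further: plate controls were negative control wells for no effect and 2.5 mM tranylcypromine positive control for full effect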
# Target sequence (P33261 whole entry, looked up): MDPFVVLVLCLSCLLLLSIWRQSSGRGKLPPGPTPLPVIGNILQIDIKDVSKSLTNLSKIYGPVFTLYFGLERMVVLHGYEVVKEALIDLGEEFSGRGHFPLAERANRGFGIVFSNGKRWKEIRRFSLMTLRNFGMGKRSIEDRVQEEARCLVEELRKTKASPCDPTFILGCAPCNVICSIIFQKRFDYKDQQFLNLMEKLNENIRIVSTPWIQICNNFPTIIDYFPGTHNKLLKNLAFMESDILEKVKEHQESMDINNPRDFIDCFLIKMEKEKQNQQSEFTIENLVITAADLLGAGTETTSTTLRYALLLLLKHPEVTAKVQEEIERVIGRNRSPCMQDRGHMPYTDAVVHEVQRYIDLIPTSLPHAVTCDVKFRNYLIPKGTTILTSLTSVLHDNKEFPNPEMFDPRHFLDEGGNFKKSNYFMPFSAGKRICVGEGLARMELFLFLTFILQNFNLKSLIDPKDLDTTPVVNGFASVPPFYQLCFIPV
# CYP2C9 inh: inhibitors of human CYP2C9; CYP2C9 Supersomes, luciferin-H conversion, luminescence; P11712; AID 777; inhibition, % at 5 µM; hit rate 20% among 96,000;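 active means blocking of liver enzyme CYP2C9 beyond about 50% at 5 µM, limit read from the data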
# PostGolgi yeast: growth inhibition of a yeast mutant, post-Golgi transport screen; post-Golgi transport phenotypic cell assay; inhibition, % at 10 µM; hit rate 0.9% among 98,000; AID 739;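 further: yeast cells grown in 1536-well plates; yeast grown about 18 h at 30C before absorbance read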
# CYP2C19 activ: increases human CYP2C19 enzyme activity | activation factor at 5 µM | recombinant CYP2C19, luciferin-H EGE luminescence; active compounds read high; 0 = fully inhibited enzyme, 1 = untreated enzyme | P33261 | 96,000 tested, under 10 active | AID 1025;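 active means activation factor of at least 2 at 5 µM in the primary screen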;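 further: 0 = wells with 2.5 mM tranylcypromine and 1 = vehicle-only wells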
# Numbers without * were called inactive; · = not tested or not shown. Most compounds without a hit are left out; they make up all but 32% or so of the library. Unless noted, no stated cut-off is given here; in the data, active means inhibition above about 30%; inactive means the rest.
SMILES,CYP2C9 act,PostGolgi ctrl,CYP2C19 inhib,CYP2C9 inh,PostGolgi yeast,CYP2C19 activ
CSc1cccc(NC(=O)Nc2ccc(Cl)cc2)c1,1,-2,10,4,-10,0.9
CNC(=O)CSc1nc2c(c(=O)n(C)c(=O)n2C)n1Cc1ccc(C)cc1,0.9,4,32,11,-4,0.7
CC(=O)n1c2ccccc2c2c1c1ccccc1n2C,0.8,9,10,20,9,0.9
CC(C(=O)NCc1cccs1)N1C(=O)c2ccccc2C1=O (centres undefined),0.8,28,24,24,-1,0.8
COC(=O)N/N=C(\C)c1ccc(Br)cc1,1,9,-2,-2,1,1
COc1ccccc1NC(=O)C1C2C=CC(O2)C1C(=O)O (centres undefined),0.9,8,4,8,-8,1
COc1cc2c(O)c3c(c(-c4ccc5c(c4)OCO5)c2cc1OC)C(=O)OC3,0.3,7,19,68*,-1,0.8
COC(=O)c1cc(-c2c(C)oc3cc(OC)ccc3c2=O)c(C)o1,1,-1,-14,1,2,1.1
C=CCNC(=O)c1ccc(Sc2ccccc2)c([N+](=O)[O-])c1,0.3,7,76*,70*,-3,0.2
Cc1ccc(S(=O)(=O)N2CCC(C(=O)N3Cc4ccccc4C3)CC2)cc1,1,37*,10,1,15,0.9
COc1ccc(OCC(=O)NCc2cccnc2)cc1,0.7,4,58*,30,0,0.4
CCC1SC(N)=NC1=O (centres undefined),1.3,10,-16,-27,0,1.2
CCN(CCO)c1ncnc2c1sc1nc(C(C)C)c3c(c12)CC(C)(C)OC3,0.2,0,17,76*,-4,0.8
CCOc1ccc2c3c(c(=O)oc2c1OCC)CCCC3,1.9,15,45,-90,-6,0.5
CC(C)NC(=O)CCS(=O)(=O)c1ccc(Br)s1,0.9,5,38,7,5,0.6
COC(=O)c1sc2ncn(-n3c(C)ccc3C)c(=O)c2c1C,0.9,7,13,14,-4,0.9
CCNC(=S)NNC(=O)C(c1ccccc1)c1ccccc1,0.7,11,12,30,-1,0.9
Cc1ccc(CNS(=O)(=O)c2cn(C)cn2)cc1,1.2,-1,7,-16,8,0.9
COCc1cc(Sc2ccc(Cl)cc2Cl)nc(-c2ccccc2)n1,1.2,2,-5,-19,1,1.1
CCOC(=O)C1=C(C)N=C(SC)N(C)C1c1ccccc1 (centres undefined),0.7,2,31,29,0,0.7
COc1ccccc1-c1n[nH]c(=S)n1-c1ccccc1,0.9,3,15,9,0,0.8
COc1ccccc1CNc1ccc(N2CCCCC2)cc1,0.8,0,77*,24,-6,0.2
O=C1CC(N2CCCc3ccccc32)C(=O)N1c1ccccc1 (centres undefined),1,2,16,-1,-2,0.8
Cc1nc(SCC(=O)N2c3ccccc3Sc3ccccc32)n[nH]1,0.6,0,60*,36,-4,0.4
COc1ccc(CCNC(=O)CCNS(=O)(=O)c2cccc3nsnc23)cc1OC,0.6,1,72*,35,-6,0.3
SMILES,CYP2C9 act,PostGolgi ctrl,CYP2C19 inhib,CYP2C9 inh,PostGolgi yeast,CYP2C19 activ
COC(=O)c1ccc(NC(=O)CN(c2ccc(OC)cc2)S(C)(=O)=O)cc1,0.3,12,15,67*,-3,0.8
Cn1c(=O)c2ncn(CC(=O)Nc3cc(C(F)(F)F)ccc3N3CCOCC3)c2n(C)c1=O,0.4,0,41,57*,0,0.6
COc1ccc(NC(=O)CN2c3cccc4cccc(c34)S2(=O)=O)cc1,2.8*,-15,18,-184,3,0.8
CCOc1ccc(N(CC(=O)NC2CCCC2)C(=O)CCC(=O)Nc2ccccn2)cc1,0.9,6,29,11,9,0.7
COc1ccc(-c2cc(C(=O)OCC(=O)Nc3cc(C)on3)c3ccccc3n2)cc1OC,0.5,1,53*,46,-7,0.5
CCCCN1c2ccccc2N(CCCO)c2cc(C)nnc21,0.4,5,27,65*,7,0.7
CCOc1cc(C2NC(=O)NC(O)(C(F)(F)F)C2C(=O)c2ccc(OC)cc2)ccc1O (centres undefined),0.9,3,11,8,7,0.9
O=C(CCn1c(=S)[nH]c2ccccc2c1=O)N1CCOCC1,1.1,11,6,-8,0,0.9
O=C(c1cc2ccccc2o1)n1nnc2ccccc21,1,3,1,-3,4,1
COc1cc2c(cc1OC)C(=O)CC(C)S2 (centres undefined),1.2,1,1,-24,-10,1
FC(F)(F)c1cc(C(F)(F)F)c2ccc(N3CCN(c4ccc(Cl)cc4)CC3)nc2n1,0.7,21,15,28,16,0.8
O=S(=O)(c1ccc(Cl)cc1)N1CCC(O)(c2cccnc2)CC1,1.8,20,57*,-77,2,0.4
Clc1ccc(Cn2cccc2C2=NCCO2)cc1,0.7,1,67*,35,-6,0.3
Cc1ccc(O)c(C2=NOC(O)(C(F)(F)F)C2)c1 (centres undefined),0.8,-2,68*,17,0,0.3
O=C(CSc1nc2ccccc2s1)N1CCCCC1,0.8,22,84*,21,0,0.2
Cc1ccc(N=Cc2nc(-c3ccco3)oc2O)cc1,0.4,6,26,56*,7,0.7
COc1ccc(-c2cc(C(F)(F)F)n3ncc(C(=O)NCc4ccco4)c3n2)cc1,0.5,15,51*,54*,11,0.5
COc1ccc(-c2noc(CCC(=O)N3CCC(C)CC3)n2)cc1,0.7,17,10,28,14,0.9
CCOc1ccccc1N1CCN(C(=O)c2cc(C)oc2C)CC1,0.7,2,68*,27,5,0.3
CCCC(=O)Nc1nc2ccc(OCC)cc2s1,0.8,6,16,23,-20,0.8
CCc1cccc2c(C#N)cn(CCOc3ccccc3OC)c12,0.5,16,27,45,8,0.7
CCOC(=O)N1CCC(Nc2c(NCCN3CCN(c4ccccc4F)CC3)c(=O)c2=O)CC1,0.7,2,4,25,-9,1
CCOC(=O)N1CCN(C(=O)CN(C)S(=O)(=O)c2ccc3c(c2)C(C)(C)C(=O)N3C)CC1,0.8,3,5,20,3,0.9
CCCn1c(N)c(C(=O)CSc2nnc(Cc3ccccc3)o2)c(=O)n(C)c1=O,·,8,·,·,3,·
c1ccc(-c2nnc(CN3CCC4(CC3)OCCO4)o2)cc1,1,4,53*,3,-2,0.5
